# Pf growth 48h: P. falciparum growth inhibition at 48 hours (one generation) | P. falciparum luciferase growth in erythrocytes, 48 h | Potency, µM (top dose mostly 28.7 µM), inactives show top-dose activity change, negative = inhibition, hits mostly inhibitors | actives 5.9% (n = 310,000) | AID 504832; further: potency means the concentration at half of the fitted maximal effect; on the % scale 0 is the no-effect control and ±100 the full control effect
#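 Here the parasites carry a stable luciferase gene and grow inside erythrocytes in Albumax-based RPMI medium with compound for one erythrocytic cycle. Activity is scored as loss of luminescent signal.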
# RE007 growth inh: less growth of the S. pombe RE007 Vpr strain; AID 651644; S. pombe RE007 Vpr strain, BacTiter-Glo ATP luminescence, 24 h; actives 0.21% (n = 360,000); Potency, µM (series often up to 92.2 µM), for inactives: at the highest dose activity change, negative = less growth, most hits filed as inhibitors; active means well fitted falling curve with a large enough effect; inconclusive means small, poorly fitted or top-dose-only effect; inactive means no such curve, though single readings can be large or run the other way; further: potency means the concentration at half of the fitted maximal effect; on the % scale 0 is the no-effect control and ±100 the full control effect; nearly all actives have a fitted effect of over 50% in size
#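 Fission yeast RE007 carrying one integrated HIV-1 vpr copy, seeded at OD 0.01 in PMG+AL medium with 23 nL pinned compound. Grown 24 h at 30 degrees; viability read by BacTiter-Glo luminescence after 5 min.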
# SARS PLpro yeast-1: blocks SARS-CoV papain-like protease in a yeast assay; S. cerevisiae expressing SARS-CoV PLpro, growth rescue; Potency, µM (series often up to 32.9 µM), for the others: at the highest dose activity, positive = growth rescue, actives largely listed as activators; actives 0.19% (n = 330,000); AID 485353; calls by dose curve; further: potency means the concentration at half of the fitted maximal effect; 0% is about no effect; nearly all actives have a fitted effect of over 55% in size
# NS1 inh: blocks influenza NS1 protein function; Potency, µM (highest dose often 46.1 µM), for inactives: at the top dose activity, positive = more growth; actives 0.4% (n = 270,000); calls by dose curve; further: potency means the concentration at half of the fitted maximal effect; actives are rising curves; nearly all actives have a fitted effect of over 50% in size
#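 Recovery from NS1-induced slow growth read by OD600 in budding yeast switched to galactose assay medium (pH 6.0, -URA) at 1:100 dilution. Compound 23 nl per well; the matching strain lacking NS1 serves as control.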
# Pf growth 96h: P. falciparum growth inhibition at 96 hour, primary screen for plastid delayed-death inhibitors; P. falciparum luciferase reporter growth, 96 h; Potency, µM (top dose mostly 28.7 µM), without a hit: at the highest dose activity change, negative = inhibition, hits mostly inhibitors; actives 6.9% (n = 320,000); further: potency means the concentration at half of the fitted maximal effect; on the % scale 0 is the no-effect control and ±100 the full control effect
#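 Readout is luminescence from an integrated firefly luciferase in P. falciparum. Red cells, 2% hematocrit and 0.05% parasitemia final, were cultured with compound through two parasite generations (96 hours) at 37 C, 5% CO2.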
# SARS PLpro yeast-2: Validates SARS-CoV PLpro inhibitor hits in yeast; shares compounds with SARS PLpro yeast-1; yeast expressing SARS-CoV PLpro, growth phenotype rescue; calls only; actives 19% (n = 1,000); AID 652038; call rule not given here
# Numbers without * were called inactive; i = inactive; u = inconclusive; x = no result shown; + = active, no number; ! = not active in a repeat. Sampled rows, rich in hits. Any-hit rate of the full collection: about 9.5%. Unless noted, the call rests on the fitted dose curve; in most records, active means well fitted inhibition curve with a large enough effect; inconclusive means small, poorly fitted or top-dose-only effect, or another doubt; inactive means no such curve, though single readings can be large or run the other way.
SMILES,Pf growth 48h,RE007 growth inh,SARS PLpro yeast-1,NS1 inh,Pf growth 96h,SARS PLpro yeast-2
COc1ccc(C(C)NC(=O)c2ccccc2Cl)cc1OC (stereo not drawn),10%,8%,11µM*,-10%,25%,+
CC(=O)N1CCc2c(sc(NC(=O)Cc3ccccc3)c2C(N)=O)C1,2%,-2%,-1%,-8%,u,x
Cc1cc(C)c(S(=O)(=O)N(C)CC(=O)NCCCn2ccnc2)c(C)c1,13%,-14%,-1%,6%,-20%,x
COc1ccc(Cl)cc1NC(=O)COC(=O)/C=C/c1c(C)nn(C2CCS(=O)(=O)C2)c1Cl (stereo not drawn),u,0%,u,8%,u,i
Cc1ccc(S(=O)(=O)N(C)C[C@@H]2Oc3ccc(NC(=O)Nc4cccc5ccccc45)cc3C(=O)N([C@H](C)CO)C[C@H]2C)cc1,x,0%,5µM*,x,x,i
CCOc1ccc(C(=O)CCC(=O)N2CCN(S(=O)(=O)c3cccc(F)c3)CC2)cc1,u,-6%,8%,x,u,x
O=C(/C=C/c1ccco1)Oc1cc(Br)cc(/C=N/NC(=O)c2ccccc2O)c1,1.9µM*,-28%,x,18%,30%,i
Cc1cc(C(=O)NNC(=O)c2ccc(S(=O)(=O)N(C)C)cc2)c(C)o1,11%,5%,2.5µM*,11%,16%,i
O=C(CN1C(=O)c2ccc([N+](=O)[O-])cc2C1=O)Nc1cc(S(=O)(=O)N2CCOCC2)ccc1Cl,49%,-8%,-1%,x,0%,x
CCCc1c(C(=O)N/N=C/c2cccc(OCc3ccc(F)cc3)c2)nnn1-c1nonc1N,0%,4%,-2%,-9%,3%,x
Cc1ccc(C(O)(C(=O)NNc2ccc3ccccc3n2)c2ccc(C)cc2)cc1,u,5%,u,15%,u,i
C[C@@H]1CN([C@H](C)CO)S(=O)(=O)c2ccc(Br)cc2O[C@H]1CN(C)C(=O)Nc1ccccc1,x,3%,x,x,x,x
Cc1ccc2[nH]cc(C(=O)CCl)c2c1,u,-7%,x,-44%,-24%,i
O=C(N/N=C/c1c(O)n(CCC2=CCCCC2)c(=O)[nH]c1=O)c1ccccc1,25%,7%,10µM*,5%,u,i
COc1cccc(Oc2nc(-c3ccncc3)nc3ccccc23)c1,u,-28%,0%,-1%,u,x
CCn1cc(C(=O)O)c(=O)c2cc(F)c(N3CCN(S(=O)(=O)c4ccc(NC(=O)OC)cc4)CC3)cc21,4.7µM*,x,u,u,u,i
COc1ccc(-c2csc3[nH]c(=S)n(-c4ccccc4)c(=O)c23)cc1OC,-12%,1%,1%,u,u,x
NCCCc1c(-c2ccccc2)nc(N)[nH]c1=O,x,x,x,-8%,x,x
O=C(N/N=C/c1ccc(OC(F)F)cc1OC(F)F)c1ccc(Br)cc1,-27%,7%,x,5%,u,i
COC(=O)C1=C(C)N(Cc2ccccc2)C(=O)N[C@H]1c1ccccc1,0%,-7%,10%,-25%,u,x
COc1cc(/C=C/C(=O)NC(C)C)ccc1OCc1ccccc1,13µM*,5%,u,12%,0%,+
Cc1c(N/N=C(\C#N)C(=O)c2ccccc2)c(=O)n(-c2ccccc2)n1C,1.7µM*,-8%,u,8%,u,i
Cc1ccc(S(=O)(=O)NCCC(=O)N2CCN(C/C=C/c3ccccc3)CC2)cc1,u,-6%,2%,x,u,x
O=C1/C(=C/c2cccc([N+](=O)[O-])c2)CCc2ccccc21,34%,u,-95%,-20%,u,x
CSc1ccccc1OCc1cc(C(=O)NC(C)CCn2cccn2)no1 (stereo not drawn),4%,-4%,0%,-12%,-14%,x
SMILES,Pf growth 48h,RE007 growth inh,SARS PLpro yeast-1,NS1 inh,Pf growth 96h,SARS PLpro yeast-2
Cc1ccc(S(=O)(=O)N2CCC(C(=O)O)(c3ccccc3)CC2)cc1,x,x,x,-11%,x,x
CC(Sc1nc2ccccc2c(=O)n1CCCN1CCOCC1)C(=O)N1CCc2ccccc21 (stereo not drawn),x,0%,x,x,x,x
O=C(Cc1csc(N2CCOCC2)n1)N/N=C/c1ccc(O)c(O)c1O,1%,12%,10µM*,x,1%,i
CC(=O)c1ccc(-n2c(CCC(=O)O)ccc2-c2ccccc2)cc1,0%,-4%,1%,5%,9%,x
CN(C)C1CCN(Cc2cc(COCc3ccccc3)c3cccnc3c2O)C1 (stereo not drawn),0.83µM*,x,10µM*!,x,u,u
CC(=O)C1=C(C)NC(SCC(=O)Nc2nccs2)=C(C#N)C1c1ccccc1Cl (stereo not drawn),u,1%,-5%,23%,u,x
CCOC(=O)N1CCN(C(=O)CCS(=O)(=O)c2cc3c(cc2Cl)NC(=O)CO3)CC1,-4%,-8%,u,-7%,19%,i
S=c1[nH]nc(-c2ccncc2)n1/N=C/c1ccccc1,-6%,4%,u,17%,u,i
Cc1ccc(C(=O)N2c3ccc(F)cc3CCC2C)o1 (stereo not drawn),u,16%,-12%,1%,u,x
COc1ccc2cc(C(=O)N/N=C/c3sc4ccccc4c3O)ccc2c1,u,-1%,5µM*,14%,40%,+
O=C(N/N=C/c1ccc(F)cc1)c1sccc1OCc1ccc(F)cc1,-28%,1%,u,1%,u,x
O=C(N/N=C/c1sc2ccccc2c1O)c1cccc2ccccc12,u,6%,2.8µM*,9%,-120%,i
COCCNC(=S)NC(=O)CC12CC3CC(CC(C3)C1)C2,u,-5%,u,0%,12%,+
O=C(Oc1c(Cl)cc(Cl)c2cccnc12)c1cccs1,u,5.6µM*,x,-17%,-32%,u
CCN1C(=O)/C(=C2/C=CC=CN2C)OC1=S,4%,-20%,11µM*,-144%,-21%,i
CCOC(=O)/C(=N\Nc1ccccc1)P(=O)(c1ccccc1)c1ccccc1,u,3%,0%,-5%,0%,x
NC(=O)c1ccc(NC(=O)CN2C(=O)NC(c3ccccc3)(c3ccccc3)C2=O)cc1,6%,1%,1%,-8%,3%,x
CCOc1cc(NC(=S)NCC2CCCO2)c(OCC)cc1NC(=O)CC(C)C (stereo not drawn),8%,-22%,0%,4%,u,x
CN(CC1CCCN(CCc2cccc(C(F)(F)F)c2)C1)C(=O)c1ccco1 (stereo not drawn),-5%,5%,2%,14%,31%,x
C=CCc1cccc(/C=N/NC(=O)CCCNc2ccc(C)cc2)c1O,-8%,x,14µM*,1%,u,+
CC(=O)O[C@@H]1[C@@]2(C)O[C@H]2CC[C@]23O[C@H]2[C@H](OC3=O)C2=C(C)C(=O)O[C@@]21O,20%,60%,u,11%,-18%,i

# Assay outcomes from PubChem.
